From publication PMC8384837, “Expanding the binding specificity for RNA recognition by a PUF domain”

Key:
Test in all cases: yeast three-hybrid, YBZ-1, SC-Leu-His + 0.5 mM 3-AT, 4 days
Settings in all cases: tags: N-Gal4 AD-HA kept; label: inside an RPR1-promoter hybrid RNA with tandem MS2 sites; ssRNA
PUM1 PUF domain R1-NFV = PUM1 PUF domain R1-NFV (Homo sapiens, UniProt Q14671 828-1176, S863N;R864F;Q867V)
Procedure, shortened: (§1)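 Matching RNA elements and Pumilio-1 PUF domain libraries, randomized at the three base-contacting residues of every repeat, were co-expressed from a centromeric plasmid in strain YBZ-1 (LexA–MS2 coat fusion, HIS3 reporter). The repeat regions were PCR-amplified and Illumina-sequenced from cells grown four days on SC-Leu (input) or SC-Leu-His + 0.5 mM 3-AT (selection). The interaction score is the log change in variant frequency from input to selection. It is computed in log2, with a pseudocount of 1 for absent variants.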

PUM1 PUF domain R1-AWR = PUM1 PUF domain R1-AWR (Homo sapiens, UniProt Q14671 828-1176, S863A;R864W;Q867R)
Procedure, shortened: as §1

PUM1 PUF domain R7-GPR = PUM1 PUF domain R7-GPR (Homo sapiens, UniProt Q14671 828-1176, S1079G;N1080P;E1083R)
Procedure, shortened: as §1

PUM1 PUF domain R7-RRT = PUM1 PUF domain R7-RRT (Homo sapiens, UniProt Q14671 828-1176, S1079R;N1080R;E1083T)
Procedure, shortened: as §1

PUM1 PUF domain R7-QRR = PUM1 PUF domain R7-QRR (Homo sapiens, UniProt Q14671 828-1176, S1079Q;N1080R;E1083R)
Procedure, shortened: as §1

PUM1 PUF domain R7-RPV = PUM1 PUF domain R7-RPV (Homo sapiens, UniProt Q14671 828-1176, S1079R;N1080P;E1083V)
Procedure, shortened: as §1

PUM1 PUF domain R4-ACS = PUM1 PUF domain R4-ACS (Homo sapiens, UniProt Q14671 828-1176, N971A;H972C;Q975S)
Procedure, shortened: as §1

PUM1 PUF domain R4-GFP = PUM1 PUF domain R4-GFP (Homo sapiens, UniProt Q14671 828-1176, N971G;H972F;Q975P)
Procedure, shortened: as §1

PUM1 PUF domain R8-RFS = PUM1 PUF domain R8-RFS (Homo sapiens, UniProt Q14671 828-1176, N1122R;Y1123F;Q1126S)
Procedure, shortened: as §1

Sequence of PUM1 PUF domain R4-ACS (Q14671 828-1176 N971A/H972C/Q975S): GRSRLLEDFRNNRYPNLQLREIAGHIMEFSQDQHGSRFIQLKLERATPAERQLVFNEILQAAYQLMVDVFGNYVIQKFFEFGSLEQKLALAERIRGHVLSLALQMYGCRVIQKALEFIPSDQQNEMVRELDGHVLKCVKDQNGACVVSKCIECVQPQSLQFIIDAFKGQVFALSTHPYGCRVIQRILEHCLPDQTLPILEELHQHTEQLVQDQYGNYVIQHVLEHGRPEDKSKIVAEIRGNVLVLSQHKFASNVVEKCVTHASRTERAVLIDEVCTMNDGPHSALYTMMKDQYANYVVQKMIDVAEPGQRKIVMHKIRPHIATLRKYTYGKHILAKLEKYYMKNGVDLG
Sequence of PUM1 PUF domain R4-GFP (Q14671 828-1176 N971G/H972F/Q975P): as the sequence (Q14671 828-1176 N971A/H972C/Q975S) above, with A144G, C145F, S148P counted along it
Sequence of PUM1 PUF domain R7-RPV (Q14671 828-1176 S1079R/N1080P/E1083V): as the sequence (Q14671 828-1176 N971A/H972C/Q975S) above, with A144N, C145H, S148Q, S252R, N253P, E256V counted along it

## GGCUAGAACUAGUGGAUCCCCCGGCGCCCGGCGGCUCGAGCCCGGGUAAGUGUAAAUUGUCUGCAUGCCGCCGGGCGCCAUGCCUGCAGGUCGACUCUAGAAAACAUG
PUM1 PUF domain R1-NFV
  binding signal: 5.68 log2 enrichment (interaction score)
PUM1 PUF domain R1-AWR
  binding signal: 1.06 log2 enrichment (interaction score)

## GGCUAGAACUAGUGGAUCCCCCGGCGCCCGGCGGCUCGAGCCCGGGUAAGUGUAAAUCGUCUGCAUGCCGCCGGGCGCCAUGCCUGCAGGUCGACUCUAGAAAACAUG
PUM1 PUF domain R1-AWR
  binding signal: 4.26 log2 enrichment (interaction score)

## GGCUAGAACUAGUGGAUCCCCCGGCGCCCGGCGGCUCGAGCCCGGGUAAGUCUAAAUAGUCUGCAUGCCGCCGGGCGCCAUGCCUGCAGGUCGACUCUAGAAAACAUG
PUM1 PUF domain R7-GPR
  binding signal: 3.96 log2 enrichment (interaction score)
PUM1 PUF domain R7-RRT
  binding signal: 4.42 log2 enrichment (interaction score)
PUM1 PUF domain R7-QRR
  binding signal: 3.77 log2 enrichment (interaction score)
PUM1 PUF domain R7-RPV
  binding signal: 1.08 log2 enrichment (interaction score)

## GGCUAGAACUAGUGGAUCCCCCGGCGCCCGGCGGCUCGAGCCCGGGUAAGUGUAUAUAGUCUGCAUGCCGCCGGGCGCCAUGCCUGCAGGUCGACUCUAGAAAACAUG
PUM1 PUF domain R4-ACS
  binding signal: 1.22 log2 enrichment (interaction score)
PUM1 PUF domain R4-GFP
  binding signal: 5.97 log2 enrichment (interaction score)

## GGCUAGAACUAGUGGAUCCCCCGGCGCCCGGCGGCUCGAGCCCGGGUAAGCGUAAAUAGUCUGCAUGCCGCCGGGCGCCAUGCCUGCAGGUCGACUCUAGAAAACAUG
PUM1 PUF domain R8-RFS
  binding signal: 5.73 log2 enrichment (interaction score)
